Most compounds without a hit are left out; they make up all but 8% or so of the library.
HCV inhibitor – HCV inhibition | Huh7.5.1 HCVcc-Cre infection, luciferase reporter, 44 h | Potency, µM (top dose mostly 41.8 µM), for the others: at the top dose activity change, negative = inhibition, actives largely listed as inhibitors | actives 3.4% (n = 340,000); active means well fitted inhibition curve with a large enough effect; inconclusive means small, poorly fitted or top-dose-only effect, or another doubt; inactive means no such curve, though single readings can be large or run the other way; further: potency means the concentration at half of the fitted maximal effect; on the % scale 0 is the no-effect control and ±100 the full control effect
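Luciferase read-out (15 sec integration) after a 15 min room-temperature substrate step quantifies HCVcc-Cre infection. Cells, 1,000 per well, had compound added 4 h post-plating, then virus at ~0.5 moi, and were cultured 44 h.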
LASV entry inh – inhibitors of Lassa virus binding or cell entry; Lassa virus pseudotype entry inhibition, cell reporter; Potency, µM (highest dose often 37.9 µM), inactives show at the top dose activity change, negative = inhibition, most hits filed as inhibitors; actives 1.2% (n = 300,000); calls by dose curve; tested in HEK293 cells; further: potency means the concentration at half of the fitted maximal effect; on the % scale 0 is the no-effect control and ±100 the full control effect; nearly all actives have a fitted effect of over 50% in size
HCMV antiviral – human cytomegalovirus inhibition. HFF cells, HCMV-luciferase reporter, 72 h; stronger effect = lower value. activity change, negative = inhibition, % at 57.5 µM. actives 4.5% (n = 410,000). AID 1259415; in the data active means activity change below about -60%; inconclusive means no clear call, values can overlap the other calls; inactive means above about -39%; further: on the % scale 0 is the no-effect control and ±100 the full control effect
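After 16 h attachment at 37C, HFF cells received test compound and HCMV-luciferase (1 PFU/cell); reporter luminescence read 72 h later, data normalized against buffer-only and known inhibitor Salinomycin.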
SARS PLP yeast – SARS-CoV PLP inhibition in yeast | S. cerevisiae expressing SARS-CoV PLpro, growth rescue | Potency, µM (highest dose often 32.9 µM), for the others: at the highest dose activity, positive = growth rescue, hits mostly activators | actives 0.19% (n = 330,000) | AID 485353; calls by dose curve; further: potency means the concentration at half of the fitted maximal effect; 0% is about no effect; nearly all actives have a fitted effect of over 55% in size
FMDV antiviral – antivirals against foot and mouth disease virus; actives 1.2% (n = 410,000); AID 1159524; Potency, µM (doses to about 57.9 µM), for the others: at the top dose activity change, negative = inhibition, most hits filed as inhibitors; FMDV antiviral cell-based qHTS; calls by dose curve; tested in HEK293T cells; further: read-out not given here; potency means the concentration at half of the fitted maximal effect; on the % scale 0 is the no-effect control and ±100 the full control effect; nearly all actives have a fitted effect of over 45% in size
MARV entry inh – Marburg virus entry inhibition | Potency, µM (series often up to 37.8 µM), without a hit: at the highest dose activity change, negative = inhibition, hits mostly inhibitors | Marburg virus pseudotyped entry inhibition, cell reporter | actives 1.8% (n = 300,000); calls by dose curve; tested in HEK293 cells; further: potency means the concentration at half of the fitted maximal effect; on the % scale 0 is the no-effect control and ±100 the full control effect
* marks the source's active call; other numbers are inactive results; u = inconclusive; x = no result given; ! = repeats disagree; [ ] = another dose, or the depositor's remark.

SMILES	HCV inhibitor	LASV entry inh	HCMV antiviral	SARS PLP yeast	FMDV antiviral	MARV entry inh
O=C(Cn1c(=O)n(Cc2ccco2)c(=O)c2c3c(sc21)CCCC3)Nc1ccccc1	u	-7%	1	-6%	-15%	u
O=C(COC(=O)C12CC3CC(CC(O)(C3)C1)C2)Nc1cccc(Br)c1	3%	12%	-102*	-1%	23%	3%
O=c1cc(CSc2nnc(-c3cccs3)n2Cc2ccccc2)nc2sc3ccccc3n12	u	-26%	-93*	7%	16µM*	u
O=C(/C=C\c1ccco1)Nc1nc(-c2ccc3ccccc3c2)cs1	u	-4%	-76*	-2%	u	u
Oc1ccc2c3c1O[C@H]1c4[nH]c5c(c4C[C@@]4(O)[C@@H](C2)N(CC2CC2)CC[C@]314)C[C@]1(O)[C@H]2Cc3ccc(O)c4c3[C@@]1(CCN2CC1CC1)[C@@H]5O4	x	x	x	x	-19%	-28%
O=C(CCN1CCOCC1)Nc1c(-c2ccccc2)c2cc(Br)ccc2[nH]c1=O	5%	6%	23	3%	7%	-1%
O=C(CN1CCc2ccccc2C1)Nc1ccccc1N1CCCCCC1	u	-29%	x	-11%	u	18µM*
CC(C)COP(=O)(c1ccc(N(C)C)cc1)C(O)c1ccccc1F (stereo unspecified)	3.5µM*	6%	-6	-3%	22%	8%
COc1cc(OC)cc(C(=O)Nc2cccc3cccnc23)c1	-15%	-2%	-4	-1%	10%	u
O=C(COc1ccccc1-c1ccccc1)N/N=C/c1ccncc1	u	23%	-38	-6%	u	u
CCN(CC)CCCN(C(C)=O)c1nc(-c2cc(OC)ccc2OC)cs1	6.3µM*	17%	u	2%	33%	u
COc1ccc(CN2CCN(CC3CC3)CC2CCO)c(C)c1C (stereo unspecified)	-1%	x	78	1%	-6%	x
CC(=O)c1c(C)[nH]c(C(=O)CSc2nnc(-c3ccccc3)o2)c1C	8.9µM*	u	-20	-1%	u	u
O=P(c1ccccc1)(c1ccccc1)c1cc(Br)cc(Br)c1OCCO	-21%	-4%[46.1 µM]	x	1%	-20%	13µM*
CN(C)/C=N/c1ncc(-c2ncc(C(F)(F)F)cc2Cl)cn1	0%	-19%	-5	2%	37%	6%[46.1 µM]
COCCN(C(=O)COC(=O)CCCOc1ccc(OC)cc1)c1c(N)n(Cc2ccccc2)c(=O)[nH]c1=O	-6%	-3%	6	7%	-5%	-1%
CCC(C)NC(=O)c1ccccc1NC(=O)C1COc2ccccc2O1 (stereo unspecified)	22µM*	x	u	-2%	u	x
Cc1cc(OCC(=O)Nc2ccncc2)cc(C)c1Cl	13µM*	x	-64*	-10%	8%	x
C[C@@H]1NC(=O)[C@H](CCCN=C(N)N)NC(=O)c2cc([N+](=O)[O-])cc(I)c2NCCC[C@@H](C(N)=O)NC1=O	7.9µM*	5%	-5	-5%	-16%	3%
Cc1ccc(CN2CCc3c(OCc4ccc(F)cc4)cccc3C2=O)cc1	u	7.1µM*	-81*	-37%	u	u
Cc1cc(C(=O)Nc2ccccc2-c2nc(CNC(=O)C3COc4ccccc4O3)c(C)o2)c(C)o1 (stereo unspecified)	x	x	x	x	9%	x
COc1cc(C(=O)O/N=C2\C=CC(=O)C(C)=C2)cc(OC)c1OC	u	u	-27	-17%	u	u
Cc1ccc(S(=O)(=O)N(Cc2cccc(F)c2)C(=O)N2CCN(C)CC2)cc1	5%[8.37 µM]	-2%	1	u	0%	1%
O=C1OC2(c3ccccc31)c1cc(I)c(O)c(I)c1Oc1c2cc(I)c(O)c1I	9%	x	x	1%	x	x
COc1ccc(N2CCN(C(c3cc(OC)ccc3OC)c3nnnn3Cc3ccco3)CC2)cc1 (stereo unspecified)	12%	u	-33	-7%	22%	10µM*!
SMILES	HCV inhibitor	LASV entry inh	HCMV antiviral	SARS PLP yeast	FMDV antiviral	MARV entry inh
Cc1cccc(C)c1OCC(O)CN(Cc1ccccc1O)C1CCCCC1 (stereo unspecified)	u	-2%[46.1 µM]	-69*	-3%	-7%	u
O=C(CNCCc1ccccc1)Nc1ccc(C(=O)N2CCCCC2)cc1	17%	2%[46.1 µM]	u	1%	16%	11%[46.1 µM]
CC(C)C(C)NC(=O)COn1nnc2ccc(S(=O)(=O)N3CCOCC3)cc21 (stereo unspecified)	2%	x	13	-2%	3%	x
Cn1cccc1C(=O)OCc1ccc(F)cc1	13%	5%	-75*	-1%	25%	0%
Fc1cccc(-c2cc3nc4c(c(N5CCC6(CC5)OCCO6)n3n2)CCCC4)c1	13µM*	3%	14	3%	x	u
CCOC(=O)CN(Cc1ccccc1)C(C(=O)NC1CCCCC1)c1ccc(OC)cc1 (stereo unspecified)	x	12%[46.1 µM]	2	x	-6%	-17%[46.1 µM]
Cc1cc(=O)oc2cc(OC(=O)c3cncc(Br)c3)ccc12	26%	14%	-103*	0%	-1%	7%[46.1 µM]
CSc1nc2ccc3nc(NC(=O)C4COc5ccccc5O4)sc3c2s1 (stereo unspecified)	-26%	x	-78*	-5%	-16%	x
O=C(CSc1ccccc1)NNC(=O)c1ccncc1	-3%	25%	4	2%	-23%	27%[46.1 µM]
Brc1ccc(CSc2nnc(-c3cccnc3)o2)cc1	0%	11%[46.1 µM]	-68*	-1%	-12%	8%[46.1 µM]
O=C1CN=C(c2ccccc2)c2oc3ccc(Br)cc3c2N1	7%	13%	0	-2%	-13%	-8%
CCOC(=O)CN(C(=O)c1snc(C(N)=O)c1N)C(C(=O)NC1CCCCC1)c1ccc(F)cc1 (stereo unspecified)	-2%	x	-16	6%	3%	x
FC(F)(F)c1cccc(NC(=S)NC2CCCC2)c1	9%	-3%	-64*	-45%	-21%	u
O=c1c2ccccc2[nH]c(=S)n1Cc1cccs1	10%	1%	-68*	19%	45%	8%
COC(=O)c1cc(C#N)c(N2CCN(C)CC2)nc1C	-21%	8%	6	0%	9%	-7%[14.2 µM]
CCn1c(=N)n(CC(=O)c2ccc(OC)cc2)c2ccccc21	-15%	u	23	-3%	-5%	10µM*
COCCn1nnnc1C(c1ccc(OC)cc1OC)N1CCN(c2ccccc2)CC1 (stereo unspecified)	9%	8%	83	3%	-15%	u
O=C(Nc1ccccc1C(=O)N1CCCCCC1)c1ccc(F)cc1	11%	x	-102*	0%	0%	x
COC(=O)C1=C(c2ccccc2OCc2ccccc2)C[C@@H]2CC[C@H]1N2C(=O)NCc1ccc(Cl)cc1	11µM*	x	-13	-9%	0%	x
